These results are taken from PubChem BioAssay (EPA / NIEHS).

More than one record can exist for a structure, and the calls need not agree. The source made the active and inactive calls. Rule for the calls: active = hit-call score of the fitted dose curve at least 0.9, where 1 is the maximum; inactive = score below 0.9.

Assay [1] is described as follows: ATG_CRE_CIS: Attagene CIS-FACTORIAL HepG2 Assay for human cAMP Responsive Element (CRE) binding protein 3 (AID 2282926). The note with it: HepG2 CRE cis-reporter, Attagene multiplexed mRNA; actives raise or lower the signal. The method, boiled down: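 Transfected HepG2 were treated for 24 hours, then RNA was extracted and reporter cDNA amplified with sequence-specific primers. Labelled fragments were separated by capillary electrophoresis, and the CRE signal was fitted bidirectionally with DMSO as baseline.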

Assay [2] deals with CCAAT/enhancer-binding protein beta (Homo sapiens) (UniProt P17676). The assay can be described thus: ATG_C_EBP_CIS: Attagene CIS-FACTORIAL HepG2 Assay for human CCAAT/Enhancer Binding Protein (C/EBP) beta (AID 2282927). The note with it: HepG2 Attagene cis-factorial transcription factor reporter; actives raise or lower the signal. The method, boiled down:
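Changes in reporter mRNA, rather than exogenous chimeric receptor activity, reflect native C/EBP signalling in transfected HepG2 cells dosed for 24 h; transcripts are detected by RT-PCR and capillary electrophoresis.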

The nature of assay [3]: ATG_CMV_CIS: Attagene CIS-FACTORIAL HepG2 Assay for human CMV (Internal Marker) (AID 2282928).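 Note: endpoint acts as a background internal control marker rather than a target.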 To be noted: HepG2 CMV promoter reporter, transcription factor profiling; actives raise or lower the signal. In a few lines: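 HepG2 cells transiently transfected with multiple cis-regulated reporter units; 24 h compound exposure. Reporter mRNA quantified by RT-PCR, 6-FAM primer-extension labeling, HpaI digestion and capillary electrophoresis; bidirectional fitting against DMSO baseline.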

Assay [4] is described as follows: ATG_DR4_LXR_CIS: Attagene CIS-FACTORIAL HepG2 Assay for human Liver X Receptor (LXR), DR4 submotif (AID 2282929). To be noted: HepG2 Attagene DR4 cis-reporter, mRNA transcription; actives raise or lower the signal. In a few lines: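 After transient transfection with multiplexed cis-promoter reporter units, HepG2 cells received test chemicals for 24 h. Reporter mRNA induction, detected by fluorescence after RT-PCR and capillary electrophoresis, was scored relative to DMSO.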

The target in assay [5] is Aryl hydrocarbon receptor (Homo sapiens) (UniProt P35869). The assay can be described thus: ATG_Ahr_CIS: Attagene CIS-FACTORIAL HepG2 Assay for human Aryl Hydrocarbon Receptor (Ahr) (AID 2282930). To be noted: HepG2 AhR cis-factorial reporter transcription; actives raise or lower the signal. The method, boiled down: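 HepG2, transient MRTU (cis) transfection, 24 h exposure. RNA → cDNA → PCR → 6-FAM primer extension → HpaI 2 h 37 C → CE. Fit: bidirectional, DMSO baseline.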
Chain of Aryl hydrocarbon receptor (Homo sapiens) (P35869 whole entry, looked up): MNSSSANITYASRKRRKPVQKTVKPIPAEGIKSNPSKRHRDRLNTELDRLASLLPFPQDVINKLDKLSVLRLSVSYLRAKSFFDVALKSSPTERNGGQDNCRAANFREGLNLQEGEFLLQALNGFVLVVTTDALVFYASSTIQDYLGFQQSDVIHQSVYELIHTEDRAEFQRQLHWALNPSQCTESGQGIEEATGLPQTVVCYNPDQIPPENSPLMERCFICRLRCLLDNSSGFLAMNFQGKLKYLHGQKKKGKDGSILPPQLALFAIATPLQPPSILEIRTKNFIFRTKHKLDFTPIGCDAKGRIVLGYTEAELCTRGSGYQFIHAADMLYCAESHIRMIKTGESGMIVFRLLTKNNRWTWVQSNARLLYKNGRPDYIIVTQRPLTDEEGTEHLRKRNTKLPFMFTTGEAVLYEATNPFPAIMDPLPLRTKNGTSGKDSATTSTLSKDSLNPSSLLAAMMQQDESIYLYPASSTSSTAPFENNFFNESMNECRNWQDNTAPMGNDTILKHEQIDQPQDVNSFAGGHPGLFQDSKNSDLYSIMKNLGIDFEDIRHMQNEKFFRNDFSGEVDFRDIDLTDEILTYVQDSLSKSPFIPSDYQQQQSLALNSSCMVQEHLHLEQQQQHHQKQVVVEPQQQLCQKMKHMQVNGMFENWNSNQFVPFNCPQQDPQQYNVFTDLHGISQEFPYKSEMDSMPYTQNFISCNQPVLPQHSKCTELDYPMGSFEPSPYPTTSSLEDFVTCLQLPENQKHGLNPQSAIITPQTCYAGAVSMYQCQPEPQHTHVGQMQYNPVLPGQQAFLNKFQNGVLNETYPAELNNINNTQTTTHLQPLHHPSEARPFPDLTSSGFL

Assay [6] is described as follows: ATG_AP_1_CIS: Attagene CIS-FACTORIAL HepG2 Assay for human Activator Protein 1 (AP-1) (AID 2282931). To be noted: HepG2 Attagene cis-factorial AP-1 reporter mRNA; actives raise or lower the signal. In a few lines:
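After 24 h incubation with test chemical, RNA from transfected HepG2 cells was reverse-transcribed, amplified, fluorescently labelled and digested before capillary electrophoresis. Reporters were driven by cis-regulatory promoters; activity fitted bidirectionally versus DMSO.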

Assay [7] in a line: ATG_AP_2_CIS: Attagene CIS-FACTORIAL HepG2 Assay for human Activator Protein 2 (AP-2) (AID 2282932). The note with it: HepG2 AP-2 cis-reporter, Attagene transcription factor profiling; actives raise or lower the signal. The method, boiled down:
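HepG2, transient MRTU transfection, cis-regulated reporters; 24 h compound exposure; RNA isolated, RT-PCR, 6-FAM labelling, HpaI digest, CE fluorescence. DMSO = negative control/baseline, bidirectional fit.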

Assay [8] can be described thus: ATG_BRE_CIS: Attagene CIS-FACTORIAL HepG2 Assay for human Bone Morphogenetic Protein (BMP) Response Element (BRE) (AID 2282933). The note with it: HepG2 BMP response element reporter, Attagene transcription factor profiling; actives raise or lower the signal. The method, boiled down: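 A HepG2 multiplex reporter system measured inducible reporter mRNA 24 h post-dosing. Detection: RT-PCR, 6-FAM primer extension, HpaI digestion, capillary electrophoresis. Activity fitted bidirectionally relative to DMSO.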

Assay [9] concerns the target Retinoic acid receptor alpha (Homo sapiens) (UniProt P10276). The assay can be described thus: ATG_DR5_RAR_CIS: Attagene CIS-FACTORIAL HepG2 Assay for human Retinoic Acid Receptor Alpha (RARE), DR5 submotif (AID 2282934). The note with it: HepG2 Attagene cis-factorial RARE DR5 reporter, mRNA; actives raise or lower the signal. The method, boiled down: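 HepG2, transient cis-reporter transfection, 24 h exposure. mRNA readout: RT-PCR, FAM label, HpaI cut, capillary electrophoresis. DMSO baseline, gain/loss fitting.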

Assay [10] has as its target Transcription factor E2F1 (Homo sapiens) (UniProt Q01094). The assay can be described thus: ATG_E2F_CIS: Attagene CIS-FACTORIAL HepG2 Assay for human E2F Transcription Factor 1 (AID 2282935). The note with it: HepG2 Attagene cis-reporter, E2F reporter RNA transcripts; actives raise or lower the signal. In a few lines:
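Cis-element reporter mRNA induction in transiently transfected HepG2, 24 h exposure. Activity fitted in both directions relative to DMSO negative control.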

Assay [11] is described as follows: ATG_E_Box_CIS: Attagene CIS-FACTORIAL HepG2 Assay for human Enhancer Box (E-box) (AID 2282936). The note with it: HepG2 E-box cis-reporter transcription, actives raise or lower the signal. The method, boiled down:
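Cells: HepG2 (human liver), transient MRTU transfection. Exposure 24 h. RNA → oligo(dT) RT → PCR → 6-FAM label → HpaI → CE. Activity fitted both directions relative to DMSO.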

Assay [12] in a line: ATG_M_61_CIS: Attagene CIS-FACTORIAL HepG2 Assay for M61 Transcription Factor (Internal Marker) (AID 2282937). The note with it: HepG2 Attagene CIS-FACTORIAL M61 internal marker reporter; actives raise or lower the signal. In a few lines:
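Using transiently transfected HepG2 liver cells, reporter transcript levels were assessed 24 h post-dosing by RT-PCR and capillary electrophoresis. Changes in either direction were fitted relative to DMSO controls.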

Assay [13] in a line: ATG_EGR_CIS: Attagene CIS-FACTORIAL HepG2 Assay for human Early Growth Response 1 (EGR1) (AID 2282938). The note with it: HepG2 Attagene CIS-FACTORIAL EGR reporter mRNA; actives raise or lower the signal. The method, boiled down: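 Fluorescent capillary-electrophoresis signal of reporter cDNA fragments serves as read-out. HepG2 cells bear transiently transfected cis-promoter reporter units and are exposed 24 h; gain- or loss-of-signal is fitted against DMSO.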

The nature of assay [14]: ATG_M_19_CIS: Attagene CIS-FACTORIAL HepG2 Assay for M19 Transcription Factor (Internal Marker) (AID 2282939). To be noted: HepG2 Attagene CIS-FACTORIAL M19 internal marker reporter; actives raise or lower the signal. The method, boiled down:
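Chemical-treated HepG2 (24 h) with MRTU constructs; reporter transcripts detected by fluorescent RT-PCR fragment analysis on capillary electrophoresis. Internal background marker, DMSO as baseline.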

Assay [15] is described as follows: ATG_ERE_CIS: Attagene CIS-FACTORIAL HepG2 Assay for Estrogen Response Element (ERE) (AID 2282940). The note with it: HepG2 ERE cis-reporter, Attagene RNA transcript; actives raise or lower the signal. In a few lines:
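Human liver cells (HepG2) bearing transiently transfected, promoter-regulated reporter units were exposed 24 h. Reporter mRNA induction was detected by capillary electrophoresis of labelled RT-PCR products and fitted bidirectionally to DMSO.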

The nature of assay [16]: ATG_Ets_CIS: Attagene CIS-FACTORIAL HepG2 Assay for human Erythroblast Transformation Specific (ETS) (AID 2282941). The note with it: HepG2 ETS cis-reporter transcription, actives raise or lower the signal. In a few lines: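 HepG2 cells transiently transfected with cis-promoter reporter transcription units were dosed for 24 h; reporter mRNA was measured by RT-PCR, 6-FAM primer extension, HpaI digestion and capillary electrophoresis, with bidirectional fitting against DMSO baseline.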

For assay [17], the target named is Hepatocyte nuclear factor 3-beta (Homo sapiens) (UniProt Q9Y261). The assay can be described thus: ATG_FoxA2_CIS: Attagene CIS-FACTORIAL HepG2 Assay for human Forkhead box A2 (FOXA2) (AID 2282942). To be noted: HepG2 cis-reporter transcription factor activity, 24 h; actives raise or lower the signal. In a few lines:
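Fluorescence signal of reporter cDNA fragments, separated by capillary electrophoresis, reflects endogenous transcription factor activity in transfected HepG2 after 24 h. Both increases and decreases fitted against DMSO.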

The nature of assay [18]: ATG_FoxO_CIS: Attagene CIS-FACTORIAL HepG2 Assay for human Forkhead box O (FoxO) (AID 2282943). To be noted: HepG2 Attagene cis-reporter, FoxO element, mRNA; actives raise or lower the signal. The method, boiled down: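 Human hepatoma HepG2 cells carry transiently introduced reporter transcription units controlled by cis promoter elements. Chemical treatment lasted 24 h, and mRNA signal was compared with DMSO.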

Assay [19] in a line: ATG_GATA_CIS: Attagene CIS-FACTORIAL HepG2 Assay for human GATA Binding Protein (AID 2282944). To be noted: HepG2 GATA cis-element reporter, Attagene multiplex mRNA; actives raise or lower the signal. In a few lines: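 Transfected cis-reporter HepG2 cells were treated with chemicals for 24 hours. Total RNA was then converted to cDNA, amplified with reporter-specific primers and analysed by fluorescent capillary electrophoresis, using DMSO-treated wells as baseline.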

Assay [20] can be described thus: ATG_GLI_CIS: Attagene CIS-FACTORIAL HepG2 Assay for human Zinc Finger Protein GLI1 (AID 2282945). To be noted: HepG2, Attagene cis-factorial reporter mRNA, GLI element; actives raise or lower the signal. In a few lines:
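Bidirectional curve fits relative to DMSO, using reporter mRNA levels from RT-PCR plus capillary electrophoresis. Cells were HepG2 transiently carrying cis-regulated reporter constructs, harvested 24 h after dosing.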

Chain of Retinoic acid receptor alpha (Homo sapiens) (P10276 whole entry, looked up): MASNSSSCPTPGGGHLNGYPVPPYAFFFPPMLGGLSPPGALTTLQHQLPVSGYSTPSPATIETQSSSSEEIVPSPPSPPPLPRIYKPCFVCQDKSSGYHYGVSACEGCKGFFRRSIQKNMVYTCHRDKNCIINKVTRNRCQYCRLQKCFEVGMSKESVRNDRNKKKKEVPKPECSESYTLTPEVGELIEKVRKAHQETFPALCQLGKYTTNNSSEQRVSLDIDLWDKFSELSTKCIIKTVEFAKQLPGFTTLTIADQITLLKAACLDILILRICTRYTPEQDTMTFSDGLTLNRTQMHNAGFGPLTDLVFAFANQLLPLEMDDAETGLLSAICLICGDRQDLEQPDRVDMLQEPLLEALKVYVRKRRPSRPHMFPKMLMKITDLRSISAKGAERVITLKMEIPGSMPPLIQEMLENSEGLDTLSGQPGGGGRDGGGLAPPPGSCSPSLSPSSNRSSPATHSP
Chain of Hepatocyte nuclear factor 3-beta (Homo sapiens) (Q9Y261 whole entry, looked up, the tested form may be a part): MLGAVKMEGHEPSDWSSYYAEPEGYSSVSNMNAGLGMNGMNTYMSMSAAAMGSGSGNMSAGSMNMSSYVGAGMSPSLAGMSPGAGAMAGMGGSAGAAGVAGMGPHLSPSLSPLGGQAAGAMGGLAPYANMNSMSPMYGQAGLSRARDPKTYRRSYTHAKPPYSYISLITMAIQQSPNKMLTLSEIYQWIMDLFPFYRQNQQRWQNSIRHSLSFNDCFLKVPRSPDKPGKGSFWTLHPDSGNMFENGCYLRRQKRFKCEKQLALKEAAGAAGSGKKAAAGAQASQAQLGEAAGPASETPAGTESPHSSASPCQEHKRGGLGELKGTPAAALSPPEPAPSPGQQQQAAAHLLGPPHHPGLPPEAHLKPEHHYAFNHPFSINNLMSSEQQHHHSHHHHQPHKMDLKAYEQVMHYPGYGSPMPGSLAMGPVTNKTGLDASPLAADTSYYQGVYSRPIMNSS
Chain of Transcription factor E2F1 (Homo sapiens) (Q01094 whole entry, looked up): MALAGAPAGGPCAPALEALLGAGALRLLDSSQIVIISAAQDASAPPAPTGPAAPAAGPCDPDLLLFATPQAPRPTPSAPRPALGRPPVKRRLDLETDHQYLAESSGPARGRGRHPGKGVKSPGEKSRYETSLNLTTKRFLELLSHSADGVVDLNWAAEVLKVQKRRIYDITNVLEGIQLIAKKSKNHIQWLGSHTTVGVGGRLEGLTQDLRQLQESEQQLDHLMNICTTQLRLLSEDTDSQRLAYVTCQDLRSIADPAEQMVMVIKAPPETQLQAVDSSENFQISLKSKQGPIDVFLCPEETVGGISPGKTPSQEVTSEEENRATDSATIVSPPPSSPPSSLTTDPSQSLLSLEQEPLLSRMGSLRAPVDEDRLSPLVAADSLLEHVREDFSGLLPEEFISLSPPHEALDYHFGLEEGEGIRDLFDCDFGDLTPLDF
Chain of CCAAT/enhancer-binding protein beta (Homo sapiens) (P17676 whole entry, looked up): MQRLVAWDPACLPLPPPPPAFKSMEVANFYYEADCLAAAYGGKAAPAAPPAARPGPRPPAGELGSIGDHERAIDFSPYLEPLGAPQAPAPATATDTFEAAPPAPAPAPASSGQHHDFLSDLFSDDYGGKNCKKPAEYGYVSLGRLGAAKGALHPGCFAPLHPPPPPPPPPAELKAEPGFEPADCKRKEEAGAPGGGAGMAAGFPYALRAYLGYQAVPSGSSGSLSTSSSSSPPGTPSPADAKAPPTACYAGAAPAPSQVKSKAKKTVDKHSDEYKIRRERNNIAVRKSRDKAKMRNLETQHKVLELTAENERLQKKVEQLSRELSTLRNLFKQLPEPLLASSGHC

For the compound `CCCCCCCCCCCCO`, the call in assay [1], in [2], in assay [3], in assay [4], in assay [5] and in assay [6] was inactive. Moreover, the call in [7], in assay [8], in assay [9], in assay [10], in assay [11] and in assay [12] was inactive. The compound was called inactive in assay [13], in [14], in assay [15], in [16], in assay [17] and in assay [18]. The compound was called inactive in assay [19] and in assay [20].

The term AC50 denotes the midpoint of the concentration-response curve, whichever way the signal moves. For `CCCCOC(=O)CC(CC(=O)OCCCC)(OC(C)=O)C(=O)OCCCC`, the compound was called inactive in [1], in assay [2], in [3], in [4], in assay [5] and in assay [6]. The call in [7], in assay [8], in assay [10], in assay [12], in assay [13] and in assay [14] was inactive. Further, the result in assay [16], in assay [17], in [18], in assay [19] and in assay [20] was inactive. Besides, the AC50 is 23.4 µM (active) in assay [4] and 42.6 µM (active) in assay [8].

Take `CCO[Si](CCCNC(N)=O)(OCC)OCC`: the compound was classed as inactive in [1], in assay [2], in assay [3], in assay [4], in assay [5] and in assay [6]. In addition, the compound was classed as inactive in assay [7], in [8], in [9], in assay [10], in [11] and in assay [12]. Moreover, the compound was called inactive in assay [13], in assay [14], in [15], in assay [16], in assay [17] and in assay [18]. Further, the call in assay [19] and in assay [20] was inactive.

Take `CC(=O)N1CCN(c2ccc(OC[C@H]3CO[C@](Cn4ccnc4)(c4ccc(Cl)cc4Cl)O3)cc2)CC1`: the half-maximal activity concentration (AC50) was 20.7 µM (active) in [1]; 44.4 µM (active) in [3]; 43.9 µM (active) in assay [4]; 0.412 µM (active) in assay [5]; 43.5 µM (active) in [6]; 28.6 µM (active) in [8]. Besides, the figures for the AC50 in assay [11] and in [13] were 54.6 µM (active) and 11.6 µM (active), respectively. Besides, the outcome in [2], in assay [7], in [9], in assay [10], in assay [12] and in assay [14] was inactive. Also, the result in [15], in assay [16], in assay [17], in assay [19] and in assay [20] was inactive.

For `O=C(Nc1ccc(Cl)cc1)Nc1ccc(Cl)c(Cl)c1`, the AC50 in assay [1] was 4.04 µM (active); in assay [4], 10.5 µM (active); in assay [6], 10.5 µM (active); in assay [8], 5.32 µM (active). For the same compound, the result in assay [2], in assay [3], in assay [5], in [7], in assay [9] and in assay [10] was inactive. In addition, the outcome in assay [11], in assay [12], in assay [13], in assay [14], in [15] and in assay [16] was inactive. Besides, the outcome in assay [17], in assay [18], in [19] and in [20] was inactive.

With `Clc1cc(Cl)c2c(c1)N=C1CCCCCN1C2`, the outcome in assay [1], in assay [2], in assay [3], in [5], in [6] and in [7] was inactive. Moreover, the compound was called inactive in assay [8], in assay [9], in assay [10], in assay [12], in assay [13] and in assay [14]. For the same compound, the outcome in assay [15], in assay [16], in [17], in assay [18], in assay [19] and in assay [20] was inactive. For the same compound, the AC50 in assay [4] was 78.1 µM (active); in assay [11], 50 µM (active).
